NPC1 prom act: qHTS Assay for NPC1 Promoter Activators | Huh7 NPC1 promoter luciferase reporter, 24 h | Potency, µM (series often up to 9.22 µM), actives largely listed as activators | 2.4% of 320,000 active; also: nearly all actives have a fitted effect of over 60% in size
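Stable NPC1-promoter luciferase Huh7 line; cpd (DMSO) 24 h, 37 °C, 5% CO2; Amplite luciferase reagent 10 min RT; luminescence readout. qHTS format.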
FLuc counter: qHTS profiling assay for firefly luciferase inhibitor/activator using purifed enzyme and Km concentrations of substrates (counterscreen for miR-21 project). AID 588342, 2011. purified FLuc, Km substrates, luminescence inhibition. 6.9% of 360,000 active. Potency, µM (top dose mostly 57.5 µM), actives largely listed as inhibitors. Luciferin 4-monooxygenase (Photinus pyralis), P08659; also: nearly all actives have a fitted effect of over 55% in size
Target sequence (P08659 whole entry, looked up): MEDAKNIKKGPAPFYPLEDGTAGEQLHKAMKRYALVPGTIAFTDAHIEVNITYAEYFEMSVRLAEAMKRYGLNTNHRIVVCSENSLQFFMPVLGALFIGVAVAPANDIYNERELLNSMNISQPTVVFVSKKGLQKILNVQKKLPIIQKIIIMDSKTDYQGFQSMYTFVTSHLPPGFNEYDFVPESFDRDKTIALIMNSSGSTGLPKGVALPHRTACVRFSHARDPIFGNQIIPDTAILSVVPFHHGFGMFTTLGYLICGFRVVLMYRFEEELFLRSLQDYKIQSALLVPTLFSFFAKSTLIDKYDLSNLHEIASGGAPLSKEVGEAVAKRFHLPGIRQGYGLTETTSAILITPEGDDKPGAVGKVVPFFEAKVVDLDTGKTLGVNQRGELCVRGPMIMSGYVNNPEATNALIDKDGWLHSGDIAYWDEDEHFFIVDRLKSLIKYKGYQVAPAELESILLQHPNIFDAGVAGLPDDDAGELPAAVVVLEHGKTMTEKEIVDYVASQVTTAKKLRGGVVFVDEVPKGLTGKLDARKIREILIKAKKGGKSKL
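Purified P. pyralis luciferase, 10 nM final, with Km-level 10 uM D-luciferin and 10 uM ATP in 50 mM Tris acetate pH 7.5, 10 mM Mg acetate, 0.01% Tween-20, 0.05% BSA; 6-point qHTS titration about 60 µM downward; luminescence read.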
Rab9 prom act: qHTS Assay for Rab9 Promoter Activators; Potency, µM (titrated, usually from 9.22 µM), actives largely listed as activators; Huh7 Rab9 promoter-luciferase reporter, luminescence, 24 h; 2.8% of 320,000 active; AID 485297, 2010; also: nearly all actives have a fitted effect of over 60% in size
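Cells were plated at 1500 per well in reduced-serum medium with 10% FBS and left 2 h. Compound in DMSO was then added for 24 h at 37 °C. Reporter signal was read by luminescence after 10 min with luciferase detection reagent.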
ELG1 repair inh: qHTS screen for small molecules that inhibit ELG1-dependent DNA repair in human embryonic kidney (HEK293T) cells expressing luciferase-tagged ELG1 | 2.3% of 330,000 active | HEK293T ELG1-luciferase reporter, luminescence, 16 h; DNA damage induced by 5-fluorouridine | Potency, µM (highest dose often 46.1 µM), most hits filed as inhibitors; also: nearly all actives have a fitted effect of over 55% in size
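5-Fluorouridine DNA damage + compound/DMSO, 2,000 cells/well, 16 h, 37 °C/5% CO2. ONE-Glo, 30 min RT, luminescence. Readout = decrease in reporter signal.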
SMN2 splice enh: qHTS Assay for Enhancers of SMN2 Splice Variant Expression; 2.8% of 210,000 active; Potency, µM (titrated, usually from 46.1 µM), usual class: activators; HEK293 SMN2-luciferase splicing reporter, luminescence, 30-36 h; AID 1458, 2008; also: nearly all actives have a fitted effect of over 55% in size
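HEK293 cells carry an SMN2 […]–luciferase reporter in which exon 7 inclusion puts luciferase in frame. Cells were plated 10-12 h before compound addition, then incubated 30-36 h at 37C. ONE-Glo luminescence was read; sodium butyrate at 4.5 mM final served as control.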
ELG1 genotox: qHTS screen for small molecules that induce genotoxicity in human embryonic kidney (HEK293T) cells expressing luciferase-tagged ELG1; AID 504466, 2011; HEK293T ELG1-luciferase reporter, luminescence, 16 h; Potency, µM (highest dose often 46 µM), actives largely listed as activators; 1.3% of 330,000 active; also: nearly all actives have a fitted effect of over 60% in size
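Reporter readout depends on ELG1 protein level, which increases with genetic stress. After 16 hr compound exposure at 37 °C, luciferase activity was quantified using ONE-Glo.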
Of the large screens only hits and unclear results are named; the others gave an inactive call. This is a sample that favours compounds with a hit; in the whole collection about 9.2% have one here. Calls follow the shape of the dose curve; as a rule, active = well fitted curve in the direction sought with a large enough effect; inconclusive = small, poorly fitted or top-dose-only effect, or another doubt; inactive = no such curve, though single readings can be large; an effect the other way counts as inactive or inconclusive.

O=C(Cn1c(=O)nc(-c2ccccc2F)c2cc(Cl)ccc21)Nc1ccccc1C(F)(F)F	none (no result: NPC1 prom act, Rab9 prom act, ELG1 repair inh, SMN2 splice enh, ELG1 genotox)
CSc1ccc(/C=C(/NC(=O)c2ccco2)C(=O)N2CCOCC2)cc1	none (no result: SMN2 splice enh)
O=C(O/N=C\c1ccc(N2CCCCC2)c([N+](=O)[O-])c1)c1ccc(Cl)cc1Cl	none
Cc1ccc(C)c(N2CCN(C(=O)c3ccc(CS(=O)Cc4ccc(Cl)cc4)o3)CC2)c1 (stereo not given)	ELG1 repair inh 15µM (no result: SMN2 splice enh)
O=C(N/N=C/c1c(O)ccc2ccccc12)c1cccnc1	FLuc counter inconclusive, ELG1 repair inh 3.66µM (no result: SMN2 splice enh)
CCCCCOC(=O)c1[nH]c2c(c1C)C(=O)C(C(=O)OC)C(C)C2 (stereo not given)	FLuc counter 11µM, Rab9 prom act inconclusive
Cc1cccc(CNc2nc(-c3ccc(C(=O)N(C)C)cc3)nc3ccccc23)c1	none (no result: NPC1 prom act, FLuc counter, Rab9 prom act, ELG1 repair inh, ELG1 genotox)
CCC(=O)Nc1ccc(C(=O)CN2C(=O)NC3(CCCCCC3)C2=O)cc1	none (no result: SMN2 splice enh)
CN1CCN(c2nc3ccccc3nc2C(C#N)S(=O)(=O)c2ccccc2)CC1 (stereo not given)	ELG1 repair inh 8.2µM (no result: SMN2 splice enh)
CCOC(=O)c1ccc(NC(=O)C2CCCN(c3ncnc4onc(-c5ccc(F)cc5)c34)C2)cc1 (stereo not given)	none (no result: NPC1 prom act, Rab9 prom act, ELG1 repair inh, SMN2 splice enh, ELG1 genotox)
O=C(Nc1cnccn1)c1csc2ccccc12	FLuc counter 19µM, Rab9 prom act inconclusive, ELG1 repair inh inconclusive, SMN2 splice enh inconclusive, ELG1 genotox inconclusive
COc1ccc(C(=O)c2c(O)cc(-c3ccc(OC)cc3)oc2=O)cc1	FLuc counter 17µM, ELG1 repair inh inconclusive
Nc1ccc(C(=O)OCc2nc3c(ccc4ccccc43)[nH]2)cc1	FLuc counter 13µM, Rab9 prom act inconclusive, ELG1 repair inh inconclusive, ELG1 genotox inconclusive
CC(c1ccon1)N(C)C(=O)CCc1nnc(Cc2ccc(-c3ccccc3)cc2)o1 (stereo not given)	FLuc counter inconclusive, ELG1 repair inh inconclusive (no result: SMN2 splice enh)
COc1ccccc1Nc1nnc(SCc2nnc(-c3cc(OC)c(OC)c(OC)c3)o2)s1	ELG1 repair inh 6.5µM
O=c1[nH][nH]cc1C=Nc1ccc(Cl)cc1Cl	FLuc counter 7.6µM
O=C(NCCC1=CCCCC1)c1ccc2c(=O)n3c(nc2c1)CCCCC3	none
COc1ccc(/C=N/NC(=O)c2nc(-c3ccccc3)n(-c3ccccc3)n2)cc1OC	FLuc counter 17µM, ELG1 repair inh 13µM
CS(=O)(=O)Cc1ccc(C(=O)Nc2cccc(-c3nc4ccccc4[nH]3)c2)cc1	FLuc counter 13.5µM, ELG1 repair inh inconclusive (no result: SMN2 splice enh)
O=C(CNC(=S)NC(=O)c1ccccc1)c1ccccc1	FLuc counter 17µM, ELG1 repair inh inconclusive, SMN2 splice enh inconclusive
Cc1ccc(NC(=O)c2oc3ccccc3c2NC(=O)c2ccc3c(c2)OCO3)cc1	FLuc counter 6.7µM
c1cncc(-c2csc(NCc3ccco3)n2)c1	FLuc counter inconclusive, ELG1 repair inh inconclusive
Cc1ccn2c(=O)cc(CSc3nnc(C)s3)nc2c1	none (no result: NPC1 prom act, Rab9 prom act, ELG1 repair inh, SMN2 splice enh, ELG1 genotox)
COc1ccccc1-n1c(-c2ccccc2)c[n+]2c1CCc1ccccc1-2	ELG1 repair inh 3.3µM
O=C(CCC1CCCCC1)Nc1ccccc1-c1ccccc1	none

Source: PubChem
